In the library only some 7.3% were active in any assay of this set; here they are far more common.
NIH3T3 tox – Cytotoxic Profiling in NIH 3T3 Cell Line of Diverse Libraries Using Quantitative High-Throughput Screening. AID 1345082, 2018. 94,000 compounds, 4.3% hits. NIH 3T3 viability, CellTiter-Glo ATP luminescence, 48-72 h. Potency, µM (titrated, usually from 96.7 µM), for the others: top-dose activity change, negative = cytotoxicity, hits mostly inhibitors; further: potency means the concentration at half of the fitted maximal effect; nearly all actives have a fitted effect of over 55% in size
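Cells were seeded at 400 per well, treated with pin-transferred compound, and kept 48 or 72 hr at 37 °C before CellTiter-Glo addition and luminescence imaging of cellular ATP.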
IP6K1 inhibitor – Primary qHTS assay for small molecule inhibitors of Inositol hexaphosphate kinase 1 (IP6K1); 140,000 compounds, 0.81% hits; activity change, % (series mostly up to about 58 µM); IP6K1 kinase, ADP-Glo luminescence, 2 h; stronger effect = lower value; Inositol hexakisphosphate kinase 1 (Homo sapiens), Q92551; in the data active means activity change below about -25%
Target sequence (Q92551 whole entry, looked up): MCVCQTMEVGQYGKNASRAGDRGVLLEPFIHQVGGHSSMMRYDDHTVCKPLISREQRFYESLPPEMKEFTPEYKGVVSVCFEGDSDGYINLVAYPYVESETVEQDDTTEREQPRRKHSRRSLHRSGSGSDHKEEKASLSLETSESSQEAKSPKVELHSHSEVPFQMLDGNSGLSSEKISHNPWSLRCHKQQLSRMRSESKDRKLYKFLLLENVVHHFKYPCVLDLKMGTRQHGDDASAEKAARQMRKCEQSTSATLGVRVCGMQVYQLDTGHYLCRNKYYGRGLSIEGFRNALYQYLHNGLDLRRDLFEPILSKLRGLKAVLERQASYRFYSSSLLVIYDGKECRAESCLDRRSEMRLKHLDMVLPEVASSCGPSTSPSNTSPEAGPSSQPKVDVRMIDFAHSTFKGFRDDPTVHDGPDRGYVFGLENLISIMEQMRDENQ
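ADP-Glo luminescence measures ADP made by human IP6K1 during a 2 h RT reaction with ATP/IP6 (mix at 1.3 mM/130 uM); top library doses 57.5 and 19.1 uM final.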
SNCA expr inh – Primary qHTS assay for inhibitors of alpha-synuclein gene (SNCA) expression; HEK-293 SNCA-luciferase knock-in, luminescence, 24 h; Potency, µM (top dose mostly 57.2 µM), inactives show top-dose activity change, negative = inhibition, usual class: inhibitors; 140,000 compounds, 0.17% hits;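 further: potency means the concentration at half of the fitted maximal effect; plate controls were DMSO cells for no effect and cell-free wells for full effect; nearly all actives have a fitted effect of over 45% in size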
HEK293 viab – GF-AFC viability counterscreen for inhibitors of alpha-synuclein gene (SNCA) expression | 150,000 compounds, 0.12% hits | HEK-293-SNCA-luc viability, GF-AFC fluorescence, 24 h | Potency, µM (series often up to 57.1 µM), for the others: top-dose activity change, negative = cytotoxicity, usual class: cytotoxic | AID 1671193, 2021;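 further: potency means the concentration at half of the fitted maximal effect; 0% = DMSO-treated cells and -100% = medium-only wells without cells; nearly all actives have a fitted effect of over 30% in size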
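HEK-293-SNCA-luc cells (1500/well) plated 24 h, then exposed 24 h to a dilution series; GF-AFC added 30 min at 37C, fluorescence 405/540 nm; normalised to medium-only and DMSO wells, Hill fit.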
Luciferase inh – Firefly luciferase inhibition profiling of diverse chemical library using quantitative high-throughput screening; purified P. pyralis luciferase, luminescence, biochemical; Potency, µM (top dose mostly 115 µM), usual class: inhibitors; 76,000 compounds, 2.5% hits; AID 1347043, 2019; further: potency means the concentration at half of the fitted maximal effect; nearly all actives have a fitted effect of over 65% in size
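Purified 10nM P. pyralis luciferase with 10uM D-luciferin and 10uM ATP in 50mM Tris acetate pH 7.5, 10mM Mg acetate, 0.01% Tween-20, 0.05% BSA. qHTS titration; luminescence read by CCD imager.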
HEK293 tox – Cytotoxic Profiling in HEK 293 Cell Line of Diverse Libraries Using Quantitative High-Throughput Screening; HEK 293 viability, ATP luminescence (CellTiter-Glo), 48-72 h; Potency, µM (highest dose often 115 µM), without a hit: at the top dose activity change, negative = cytotoxicity, usual class: inhibitors; 94,000 compounds, 6.6% hits; further: potency means the concentration at half of the fitted maximal effect; nearly all actives have a fitted effect of over 60% in size
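250 HEK 293 cells/well; compound by pintool; incubated 48 or 72 hr at 37 degree Celsius; CellTiter-Glo added, 10 min RT, luminescence imaged.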
* = called active by the depositor; i = inactive; ? = inconclusive; · = no result given; [ ] = dose if it differs, or a comment. Unless noted, the call rests on the fitted dose curve; in most records, active means well fitted curve in the direction sought with a large enough effect; inconclusive means small, poorly fitted or top-dose-only effect, or another doubt; inactive means no such curve, though single readings can be large; an effect the other way counts as inactive or inconclusive. Unless noted, on the % scale 0 is the no-effect control and ±100 the full control effect.

SMILES	NIH3T3 tox	IP6K1 inhibitor	SNCA expr inh	HEK293 viab	Luciferase inh	HEK293 tox
CC1CCN(C(=O)c2cc3n(n2)CC(c2ccc(Cl)cc2)OC3)CC1 (centres undefined)	40µM*	-2	-1%	3%	i	?
Cc1nn(-c2ccccc2)c2c1C(C(C)C)N(C1CCN(C(=O)c3ccc(Cl)cc3)CC1)C2=O (centres undefined)	?	9	·	·	·	25µM*
O=C(NCCNC(=O)c1cccc(-c2ccsc2)c1)Nc1ccc(Cl)cc1	?	-21	11%	1%[12.5 µM]	·	?
CCc1ccc(CNC(=O)C2CCN(C(=O)c3ncn4c3COC(c3ccc(F)cc3)C4)CC2)cc1 (centres undefined)	-11%	0	-16%	6%	?	-16%
O=C(Cc1ccccc1)N1CCC(Oc2cnc3c(ccn3-c3cncnc3)c2)CC1	?	-1	?	?	i	56µM*
CCc1[nH]c2c(CNC(=O)c3n[nH]c4c3CCC4)cc(C)cc2c1C	35µM*	9	-4%	-6%	i	35µM*
Fc1ccccc1CNc1cc(Cl)nc2ccnn12	?	9	-13%[87.6 µM]	12%[87.6 µM]	i	35µM*
COc1ccccc1C(=O)NC1CCN(c2ccc3nnc(-c4ccccc4)n3n2)CC1	?	-5	·	·	·	35µM*
Cc1ccc(CN2CCCC(c3nc(C(C)C)no3)CCNC(=O)CC2)s1 (centres undefined)	?	30	-18%	-4%	i	?
O=C(NCCNC(=O)c1ccc(-c2cccc(C(F)(F)F)c2)cc1)c1ccncc1	?	0	·	·	·	40µM*
CO[C@H]1C(=O)N(C2CCN(C(=O)c3nn(C)c4ccccc34)CC2)[C@H]1c1ccncc1	-5%	7	6%	8%	i	-9%
O=C(Nc1cnc(-c2cccc(Cl)c2)nc1)c1ccsc1	-26%	-2	83%	1%	?	-14%
Cc1nc(CN2CC3(CCN(C)C3)c3cc(C(=O)NCCc4ccccc4)ccc32)cs1 (centres undefined)	?	0	23%	-2%	i	79µM*
CCN1c2cc(C(=O)Nc3ccc(C(C)C)cc3)ccc2C(=O)N2CCCCCC21 (centres undefined)	22µM*	-5	?	-6%[12.5 µM]	i	?
CCC(CC)C(=O)Nc1ccc([C@@H](O)[C@H]2COCC(=O)N2Cc2ccccc2)cc1	-14%[174 µM]	27	-2%[87.6 µM]	-9%[87.6 µM]	i	-26%[172 µM]
Cc1nc([C@@H]2CN(S(=O)(=O)c3ccc4c(c3)CCC4)C[C@H]2C(N)=O)n[nH]1	i	15	?	-8%	i	-1%
COc1ccc(CC(=O)NC2CCN(c3ccc4nnc(C5CC5)n4n3)CC2)cc1	?	16	·	·	·	-29%
CCNC(=O)C1CCN(C(=O)c2ccc3nc(-c4ccccc4)cn3c2)C1 (centres undefined)	i	-1	64%	-3%	35µM*	-2%
CN1CCN(C(=O)c2nc3sccn3c2-c2cccc(C(F)(F)F)c2)CC1	-22%	23	4%	5%	·	-8%
COC(=O)C1=C(C)N=C2SC=C(CC(=O)N3CCC(C)CC3)N2C1c1cccc(OC)c1 (centres undefined)	?	8	4%	2%	i	40µM*
O=C1c2c(nc(COc3ccc(Cl)cc3)n2Cc2ccccc2)NCCN1CC1CCOCC1	?	-5	-22%	-19%	i	?
CC(=O)c1c(C)oc2c1cc(NS(=O)(=O)c1ccc(Br)cc1)c1ccccc12	·	8	4%	-6%	·	·
Cc1nc(NC(=O)C2CC(=O)N(c3n[nH]c4cccc(F)c34)C2)sc1C (centres undefined)	-9%	3	52%	-7%	i	?
Cc1ccccc1N(C)C1CN(Cc2ccc(C(F)(F)F)cc2)C1	?	-19	-5%	6%	·	100µM*
